# Test results: PubChem BioAssay (NCATS)
# This is one part of the list. A call without a number means that no potency is given here. Results filed as inconclusive are left out. The source made the active and inactive calls. The call rests on the fitted dose curve; in most records, active means well fitted inhibition curve with a large enough effect; inconclusive means small, poorly fitted or top-dose-only effect; inactive means flat fitted curve, though single readings scatter.
# Target: Luciferin 4-monooxygenase (Photinus pyralis) (UniProt P08659)
# Assay: qHTS screen for small molecules that inhibit ELG1-dependent DNA repair: Hit Confirmation in Biochemical Luciferin Assay (AID 624253)
# Details: purified firefly luciferase, luminescence counter-screen; series mostly up to 57.5 µM
# Excerpt: Cancer cells divide rapidly compared to normal cells in the body. During cell division, cancer cells need to duplicate their genome by DNA replication. The failure of genome duplication leads to cancer cells' death. Therefore, inhibitors of DNA replication could specifically kill cancer cells. Based on this concept, many chemotherapeutic agents were developed and have been used to treat cancer patients. However, there are a limited number of agents available in the clinical setting, and some of those that do exist have low efficacy and severe side effects. Therefore, if we can find the compounds that effectively block DNA replication either by directly damaging DNA or by inhibiting other cellular mechanisms, the options for cancer treatment will be broadened. With this in mind, we developed a quantitative high-throughput ELG1-luciferase reporter gene assay. Small molecules that specifically block ELG1 function in response to DNA damage can be identified by monitoring the suppression of luciferase activity. Since ELG1 defines a pathway for repairing DNA damage, agents blocking ELG1 function can be used to sensitize cancer cells to chemotherapeutic agents whose mechanism of action involves the induction of DNA damage. NIH Molecular Libraries Probe Production Network [MLPCN] NIH Chemical Genomics Center [NCGC] MLPCN Grant: R03 MH092164 Assay Provider: Kyungjae Myung, NHGRI, NIH
# 3 uL of substrate reagent will be pipetted into each well in 1536-well white, solid-bottom plates using a FRD dispenser, followed by addition of 23 nL of DMSO or compounds by pintool. After compound addition, 1 µL of luciferase will be added into the wells. The plates will be read in a ViewLux CCD-based plate reader.
# Potency means the concentration at half of the fitted maximal effect.
row,SMILES,Potency
1,CC(=O)N1CCc2cc(Br)cc(S(=O)(=O)CCC(=O)Nc3c(C)n(C)n(-c4ccccc4)c3=O)c21,inactive
2,COc1ccc(NC(C)=O)cc1NC(=O)CN1CCN(C2c3ccccc3-c3ccccc32)CC1,inactive
3,Cc1ccccc1NC(=O)CSc1nc2ccc(Nc3nc(N4CCOCC4)nc(N4CCOCC4)n3)cc2s1,inactive
4,Cc1ccc(Nc2nc(N3CCOCC3)nc(N3CCOCC3)n2)cc1Cl,inactive
5,COc1ccc(CSc2nc(N3CCOCC3)c3c(c2C#N)CC(C)(C)OC3)cc1,inactive
6,CS(=O)c1ccc(/C=C2\C=Cc3ccccc32)cc1 (stereo not given),1.03 µM (active)
7,O=C(C1CCCN(S(=O)(=O)c2ccccc2)C1)N1CCN(c2ccc(F)cc2)CC1 (stereo not given),inactive
8,COc1ccc(NC(=O)C2CCC(CNc3c(N4CCCCC4)c(=O)c3=O)CC2)c(OC)c1 (stereo not given),inactive
9,COc1ccc(NC(=O)c2sc3nc(C)nc(N4CCN(c5ccccn5)CC4)c3c2C)c(OC)c1,inactive
10,O=C(Nn1c(SCc2ccc([N+](=O)[O-])cc2)nc2ccccc2c1=O)c1ccc(F)cc1,16.4 µM (active)
